Compound activity (PubChem)
DT40 TDP1 no CPT – qHTS for Inhibitors of human tyrosyl-DNA phosphodiesterase 1 (TDP1): qHTS in cells in absence of CPT; Potency, µM (doses to about 46.2 µM), most hits filed as inhibitors; DT40 Tdp1-/- hTDP1 cells, no CPT, ATP luminescence, 48 h; AID 686978, 2013; hit rate 15% among 420,000; further: nearly all actives have a fitted effect of over 55% in size
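Cells were dispensed at 400 per well, compounds added by pin tool, plates incubated ≥48 hr at 37 °C, then CellTiter-Glo added for 30 min at room temperature before luminescence reading. Line: DT40 Tdp1-/- complemented with hTDP1; camptothecin omitted.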
ALOX12 inh – blocks human arachidonate 12S-lipoxygenase; purified 12hLO, xylenol orange hydroperoxide absorbance; hit rate 1.1% among 580,000; Potency, µM (top dose mostly 108 µM), hits mostly inhibitors
Target sequence (P18054 whole entry, looked up): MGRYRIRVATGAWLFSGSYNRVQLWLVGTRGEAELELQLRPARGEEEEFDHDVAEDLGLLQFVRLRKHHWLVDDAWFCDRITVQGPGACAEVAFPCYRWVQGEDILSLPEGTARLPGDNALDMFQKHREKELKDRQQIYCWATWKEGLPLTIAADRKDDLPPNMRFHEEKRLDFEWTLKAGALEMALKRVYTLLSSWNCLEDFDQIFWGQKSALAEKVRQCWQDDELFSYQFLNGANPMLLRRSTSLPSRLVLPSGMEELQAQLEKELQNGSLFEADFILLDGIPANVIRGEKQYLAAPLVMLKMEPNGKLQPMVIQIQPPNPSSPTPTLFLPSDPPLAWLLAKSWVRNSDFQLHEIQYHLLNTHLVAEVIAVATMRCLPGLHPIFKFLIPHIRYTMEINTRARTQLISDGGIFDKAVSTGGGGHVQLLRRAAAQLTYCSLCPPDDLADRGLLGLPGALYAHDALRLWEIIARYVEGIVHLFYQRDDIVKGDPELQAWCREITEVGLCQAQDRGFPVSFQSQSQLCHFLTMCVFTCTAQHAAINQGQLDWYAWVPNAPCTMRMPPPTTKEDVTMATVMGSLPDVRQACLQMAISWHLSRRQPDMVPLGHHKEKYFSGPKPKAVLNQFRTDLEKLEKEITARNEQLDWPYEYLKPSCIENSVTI
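Purified human 12hLO (150 nM final) in 25 mM Hepes, 0.01% Triton X-100, pH 7.0 was preincubated 15 min at room temperature with compound. Then 40 uM arachidonic acid was added, 30 min. Hydroperoxide was read by Fe-XO absorbance ratio 573/405 nm.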
HT1080-NT tox – kills 2HG-producing HT-1080-NT fibrosarcoma cells; HT-1080-NT fibrosarcoma viability, CellTiter-Glo ATP luminescence, 48 h; Potency, µM (top dose mostly 46.1 µM), actives largely listed as cytotoxic; hit rate 1.6% among 360,000;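 further: NT is the 2HG producing partner of a matched IDH1 knockdown line; nearly all actives have a fitted effect of over 55% in size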
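Viability by CellTiter-Glo luminescence after 48 h compound exposure at 37C of HT-1080-NT cells (750/well, RPMI, 5% FBS). % activity scaled between DMSO wells and medium-only wells, then curve-fitted and categorized by curve class.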
HT1080 IDH1KD tx – toxicity to HT-1080 IDH1 knockdown cells (counter line) | HT-1080 IDH1 knockdown viability, ATP luminescence, 48 h | Potency, µM (doses to about 46.1 µM), most hits filed as cytotoxic | hit rate 2% among 360,000
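% activity derives from luminescence (CellTiter-Glo), normalised to DMSO and no-cell wells. HT-1080-IDH1KD cells, 750/well, had 48 h compound exposure at 37 °C.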
IL1B secr inh – blocks inflammasome-driven IL-1 beta release; THP-1 LPS/ATP IL-1B secretion, AlphaLISA, 16 h; stronger effect = lower value; activity change, % at 57.5 µM; hit rate 4.7% among 360,000; in the data active means activity change below about -50%; inconclusive means mostly about -30% to -49%
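THP-1 cells pretreated 1 hr with compounds (up to 57.5 uM final), then stimulated with LPS (250 ng/mL final) plus ATP (1.25 mM final); secreted IL-1B measured by AlphaLISA after 16 hr, decreased signal indicating inhibition.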
DT40 TDP1 CPT – DT40-hTDP1 cell growth loss with CPT; chicken DT40 Tdp1-/-;hTDP1 cells + 20 nM CPT, ATP luminescence, 48 h; Potency, µM (series often up to 46.2 µM), actives largely listed as inhibitors; hit rate 12% among 420,000; further: nearly all actives have a fitted effect of over 55% in size
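Cell growth measured by CellTiter-Glo luminescence after a minimum 48 h, 37 C compound exposure with 20 nM CPT in Tdp1-knockout DT40 cells stably expressing hTDP1, seeded 400/well; qHTS titration format.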
Each line names hits and unclear results; the compound was inactive in the other large screens; ! = a repeat was not active. Only a selection was taken, and hits are over-represented in it overall. Unless noted, the call rests on the fitted dose curve; in most records, active means well fitted curve in the direction sought with a large enough effect; inconclusive means small, poorly fitted or top-dose-only effect, or another doubt; inactive means no such curve, though single readings can be large; an effect the other way counts as inactive or inconclusive.

CN=C1S/C(=C\c2cn(CC(=O)OC)c3ccccc23)C(=O)N1C	DT40 TDP1 no CPT inconclusive
CCOn1c(=O)c[n+]([O-])c2ccccc21	none
COc1ccc(-c2cnc3c(NC(C)=O)cc(-c4ccsc4)cn23)cc1OC	DT40 TDP1 no CPT 20.6µM, IL1B secr inh inconclusive, DT40 TDP1 CPT 16.4µM (no result: ALOX12 inh)
CCOC(=S)SCc1cn2ccc(C)cc2n1	DT40 TDP1 no CPT inconclusive, IL1B secr inh -57, DT40 TDP1 CPT inconclusive
Cc1oc(-c2cccc(Cl)c2)nc1CN1CCN(S(N)(=O)=O)CC1	none (no result: DT40 TDP1 no CPT, HT1080-NT tox, HT1080 IDH1KD tx, IL1B secr inh, DT40 TDP1 CPT)
CC(C)CN(CC(C)C)C(=O)CCS(=O)(=O)c1cc2c(cc1Cl)NC(=O)CO2	none (no result: DT40 TDP1 no CPT, HT1080-NT tox, HT1080 IDH1KD tx, IL1B secr inh, DT40 TDP1 CPT)
CCC[C@H]1[C@H](NCc2ccccc2)CC[C@@]23CCCN2C(=O)CCC[C@@H]13	none (no result: DT40 TDP1 no CPT, HT1080-NT tox, HT1080 IDH1KD tx, IL1B secr inh, DT40 TDP1 CPT)
CC(C)c1noc([C@@H]2Cc3nc[nH]c3CN2C(=O)Nc2ccc(Cl)cc2)n1	none (no result: DT40 TDP1 no CPT, HT1080-NT tox, HT1080 IDH1KD tx, IL1B secr inh, DT40 TDP1 CPT)
COc1ccc(C(=O)c2cnc3ccccc3c2-c2ccccc2)cc1	DT40 TDP1 no CPT inconclusive
CCOc1cc(N2CCOCC2)c(OCC)cc1NC(=O)c1ccc(S(=O)(=O)N(C)C)cc1	DT40 TDP1 no CPT inconclusive, DT40 TDP1 CPT inconclusive
CC(C)COP(=O)(OCC(C)C)C(Nc1ccccc1)c1ccc2c(c1)OCO2 (configuration not stated)	DT40 TDP1 no CPT inconclusive, IL1B secr inh -62, DT40 TDP1 CPT 15µM
Cc1cccc(/C=N/N(CCO)C2=NS(=O)(=O)c3ccccc32)c1	DT40 TDP1 no CPT inconclusive, DT40 TDP1 CPT inconclusive
CCOc1ncccc1CNC(=O)c1nccnc1N	none (no result: DT40 TDP1 no CPT, HT1080-NT tox, HT1080 IDH1KD tx, IL1B secr inh, DT40 TDP1 CPT)
COc1ccccc1NS(=O)(=O)c1cc(NC(=O)c2cccs2)ccc1N1CCCC1	DT40 TDP1 no CPT 9.2µM, ALOX12 inh inconclusive, DT40 TDP1 CPT 5.8µM
Cc1cccc[n+]1CCCCCCCCCC[n+]1ccccc1C	ALOX12 inh 14µM!, DT40 TDP1 CPT inconclusive
COC(=O)c1cc(Nc2cc(C)c3c(O)cccc3n2)cc(C(=O)OC)c1	DT40 TDP1 no CPT 13µM, DT40 TDP1 CPT 21µM
CC(C(=O)Nc1ccc(F)cc1)n1nnc2sc(-c3ccccc3)cc2c1=O (configuration not stated)	ALOX12 inh 32µM (no result: DT40 TDP1 no CPT, HT1080-NT tox, HT1080 IDH1KD tx, IL1B secr inh, DT40 TDP1 CPT)
O=C(c1nc(-c2cccnc2)no1)N1CCN(c2ccc(Cl)c(Cl)c2)CC1	none (no result: DT40 TDP1 no CPT, HT1080-NT tox, HT1080 IDH1KD tx, IL1B secr inh, DT40 TDP1 CPT)
CCC(=O)/C=C1\Sc2ccc(OC)cc2N1CC	DT40 TDP1 no CPT 16µM, DT40 TDP1 CPT inconclusive
CCCc1nnc(NC(=O)c2cc(-c3ccc(OC)cc3)on2)s1	none (no result: DT40 TDP1 no CPT, HT1080-NT tox, HT1080 IDH1KD tx, IL1B secr inh, DT40 TDP1 CPT)
O=C(NCc1nnc2cc(-c3nc(C4CC4)no3)ccn12)c1ccccc1F	none (no result: DT40 TDP1 no CPT, HT1080-NT tox, HT1080 IDH1KD tx, IL1B secr inh, DT40 TDP1 CPT)
CCn1c(/C=C2\C(=O)N(C)c3ccccc32)nc2ccccc2c1=O	DT40 TDP1 no CPT inconclusive, DT40 TDP1 CPT inconclusive
CCN1CC(CN(C)Cc2nc(-c3cccs3)no2)CC1=O (configuration not stated)	none
CCC(O)c1cnc(OCc2ccccc2)nc1OCc1ccccc1 (configuration not stated)	DT40 TDP1 no CPT 18µM, DT40 TDP1 CPT inconclusive
COc1ccc(-c2csc(NC(=O)CSC(C)C(=O)Nc3cc(C)on3)n2)cc1OC (configuration not stated)	DT40 TDP1 no CPT 10µM, DT40 TDP1 CPT 18µM
COCCn1c(C)cc(C(=O)COc2ccc(N(C)S(=O)(=O)c3ccc(C)cc3)cc2)c1C	DT40 TDP1 no CPT inconclusive, ALOX12 inh inconclusive, DT40 TDP1 CPT 18µM
CCOC(=O)C1(Cc2cccc(OC)c2)CCCN(C(=O)CCn2ccnc2C)C1 (configuration not stated)	none (no result: DT40 TDP1 no CPT, HT1080-NT tox, HT1080 IDH1KD tx, IL1B secr inh, DT40 TDP1 CPT)
Cc1cccc(NC(=O)c2cc(-c3ccc4c(c3)OCCO4)on2)c1	DT40 TDP1 no CPT inconclusive, DT40 TDP1 CPT 23µM (no result: HT1080-NT tox, HT1080 IDH1KD tx, IL1B secr inh)
